Calls of active or inactive are those of the source. Calls follow the shape of the dose curve; as a rule, active = well fitted curve in the direction sought with a large enough effect; inconclusive = small, poorly fitted or top-dose-only effect, or another doubt; inactive = no such curve, though single readings can be large or run the other way.
assay: Validation qHTS assay for inhibitors of Activation Induced Cytidine Deaminase (AID): UDG Counterscreen signal (AID 1347427); conditions: biochemical UDG counterscreen, fluorescence signal; series mostly up to 115 µM
Description: Assay Provider (PI) Patricia Gearhart Ph.D.
National Institute on Aging
National Institute of Health (NIH), Bethesda, MD
Assay Provider (PI) Rahul Kohli Ph.D.
Perelman School of Medicine
University of Pennsylvania, Philadelphia, PA
Activation-Induced Deaminase (AID) is a cytosine deaminase which converts cytosine into uracil within stretches of ssDNA. The presence of uracil in DNA initiates a cascade of mutagenic DNA repair to introduce point mutations and DNA double strand breaks. Specific targeting of AID to the immunoglobulin heavy chain loci (Igh) promotes mutagenesis in the antibody variable region for somatic hypermutation (SHM) or switch regions leading to class switch recombination (CSR). However, AID also plays a role in accumulating unnecessary mutations across the genome. Mis-targeting of AID results in the initiation of tumor development and leads to greater drug resistance among cancer cells when continually expressed. To identify an AID inhibitor, a small molecule library will be screened in collaboration with NCATS core facility at NIH. To confirm biological function, inhibitors will be examined in an in vitro murine B-cell activation assay and subsequent secondary validation screens. Top molecules will be further screened to identify inhibitory efficacy against a wild type primary splenocytes assay. Using these approaches, we hope to identify a small molecule with great efficacy and low toxicity for use as a molecular probe to further characterize AID's intricacies, or even as a therapeutic.
A FRET based analysis of cytosine deamination, was developed to identify potential inhibitors of AID catalytic activity. This screen has two signal output, Read 1 evaluates the AID inhibition response. The second readout (Read 2) evaluates UDG response and is uses as a counterscreen to exclude false positive inhibitors. Inhibition in AID and inactivity in the UDG signal is the desired outcome for this assay.
SEQUENCE No. (e.g., 1, 2, 3, etc.); […] (e.g., Cells, Incubation, Reagent, etc.); VALUE; DESCRIPTION
1a; Reagent; 3 uL; [4/3x] 1 uM AID/2.67 U/mL UDG
1b; Reagent; 3 uL; 2 U/mL UDG
1c; Reagent; 3 uL; 1 uM AID
2a; Compound; 46 nL; Follow-up plates (0.64 uM - 10 mM)
2b; Control; 46 nL; ATA ([…] - 10 mM)
3; Time; 10 min; incubation at room temperature
5; Time; 4 hr; incubation at room temperature
6; Reagent; 4 uL; [2x] 250 mM NaOH
7; Time; 15 sec; centrifuge at 1000 rpm
8; Time; 30 min; incubation at room temperature
9a; Detection; fluorescence (Read 1: AID); EnVision (PerkinElmer) plate reader, 540 excitation and 590 emission filters
9b; Detection; fluorescence (Read 2: UDG); EnVision (PerkinElmer) plate reader, 560 excitation and 665 emission filters
NOTES (numbers refer to sequence above)
1a; Reagents were dispensed in a medium-binding black solid-bottom Greiner plates (789176F) using a BioRptr liquid dispenser. Dispense 3 uL of [4/3x] 1 uM AID (provided by Kohli lab) and [4/3x] 2 U/mL UDG (NEB M0280L) into columns 1, 2, 5 to 48.
1b; Dispense 3 uL of [4/3x] 2 U/mL UDG into column 3.
1c; Dispense 3 uL of [4/3x] 1 uM AID into column 4.
2b; 10 mM Aurintricarboxylic Acid (Sigma A1895) (ATA, 8-point, n = 2, 1:2.5 dilution in column 2) double pin-transferred (Dip Factor = 2) using the Kalypsys (Wako USA) pintool equipped with a 1536 pinhead for a [final] range of 186 nM - 114 uM.
3; Room temperature incubation.
4; Dispense 1 uL of substrate mixture from the Kohli lab [4x] […] DJC20 and [4x] 250 nM DJC23 into columns 1 to 48 .
5; Room temperature incubation.
6; Dispense 4 uL of substrate mixture [2x] 250 mM NaOH into columns 1 to 48.
7; Centrifugation step to remove bubbles.
8; Room temperature incubation
9a; Fluorescence signal (column label AID) was read using the EnVision plate reader. Excitation filter = 540(8) nm, barcode = 311; Emission filter = 590(20) nm, barcode = 217; Mirror = D555, barcode = 405.
9b; Fluorescence signal (column label UDG) was read using the EnVision plate reader. […]

Compound	outcome
CN1C2CCCC1CC(NC(=O)c1nn(C)c3ccccc13)C2 (configuration not stated)	inactive
O=C1c2ccccc2C(=O)c2c(NCCc3ccc(O)cc3)ccc(NCCc3ccc(O)cc3)c21	inactive
CCc1ccc(/C=C2/SC(=S)NC2=O)cc1	inactive
C[C@H](Cc1ccccc1)Nc1ncnc2c1ncn2[C@@H]1O[C@H](CO)[C@@H](O)[C@H]1O	inactive
C1CCC(N=C(NC23CC4CC(CC(C4)C2)C3)N2CCOCC2)CC1	inactive
Cc1cccc(/C=C/c2ccccc2)n1	inactive
CC[N+](CC)(CC)CC	inactive
N#C/C(=C\c1ccc(O)c(O)c1)C(=O)Nc1ccccc1	inactive
S=C(Nc1ccccc1)Nc1nccs1	inactive
Oc1cc2c(c(Cl)c1O)CCNCC2c1ccccc1 (configuration not stated)	inactive
Nc1c(S(=O)(=O)O)cc(Nc2ccc(Nc3nc(Cl)nc(Nc4ccc(S(=O)(=O)O)cc4)n3)c(S(=O)(=O)O)c2)c2c1C(=O)c1ccccc1C2=O	inactive
O=Nc1c(-c2c(O)[nH]c3ccccc23)[nH]c2ccccc12	inactive
